Experimental findings from PubChem BioAssay (NCATS) are described below.

Where “and” joins values, the source holds several entries; their conditions need not be identical. Equal values may be shown once. Records with an inconclusive call do not appear. A number with no mark means an inactive call. Calls of active or inactive are those of the source. Calls come from the whole dose curve; as a rule, active = well fitted curve in the direction sought with a large enough effect; inconclusive = small, poorly fitted or top-dose-only effect, or another doubt; inactive = no such curve, though single readings can be large; an effect the other way counts as inactive or inconclusive.

Experiment [1] addresses Cellular tumor antigen p53 (Homo sapiens) (UniProt P04637). Briefly: Primary qHTS for small molecule compounds that upregulate eGFP-tagged delta133p53alpha (in N-terminal) cells. (AID 2060322).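 For activation: series mostly up to about 56 µM; 0% = DMSO vehicle and 100% = reference activator.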 Note: nearly all actives have a fitted effect of over 75% in size. To be noted: NCI-H358 eGFP-delta133p53alpha fluorescence, 24 h; activation: stronger effect = higher value. Summed up:
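NCI-H358 cells pre-induced 24 h with 10 ng/ml doxycycline to express N-terminal eGFP-delta133p53alpha, then dosed 24 h at 37C without doxycycline; fixed, Hoechst-stained, GFP intensity by laser scanning cytometry, normalized to DMSO (0%) and 57.5 uM 5-azacytidine (100%).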
A general note: In qHTS, concentration-response curves come from the screen itself.

The nature of experiment [2]: BET inhibitor-based combinations targeting novel dependencies in MECOM-rearranged (r) AML: SET-2 cell line (AID 2202231).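 For viability: plate controls were DMSO treated cells for no effect and wells without cells for full effect.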 Note: nearly all actives have a fitted effect of over 35% in size. To be noted: SET-2 AML cells viability, CellTiter-Glo luminescence, 48 h; viability: stronger effect = lower value, concentration not given here. Summed up:
(§1)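 Luminescent ATP readout (CellTiter-Glo) after 48 hr drug exposure gives viability. Curves span 11 concentrations and are normalized to DMSO and empty wells. Activity is reported as area under the curve and its Z-transform within each cell line.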
(In general: ATP-based viability assays read luminescence as a measure of living cells.)

A short description of experiment [3]: BET inhibitor-based combinations targeting novel dependencies in MECOM-rearranged (r) AML: OCI-AML3 cell line (AID 2202232). Note: nearly all actives have a fitted effect of over 35% in size. To be noted: Potency: OCI-AML3 viability. The method, boiled down:
as §1

Experiment [4] is described as follows: BET inhibitor-based combinations targeting novel dependencies in MECOM-rearranged (r) AML: MV-4-11 cell line (AID 2202233). Note: nearly all actives have a fitted effect of over 45% in size. The method, boiled down: (§2)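 Luminescent ATP readout (CellTiter-Glo, 15 min at room temperature) after 48 hr drug exposure gave viability. Dose-response curves, normalized to DMSO and empty-well controls, were summarized as area under the curve and its mean-centred Z-score.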

Experiment [5] can be described thus: BET inhibitor-based combinations targeting novel dependencies in MECOM-rearranged (r) AML: HNT-34 cell line (AID 2202234). Note: nearly all actives have a fitted effect of over 35% in size. Summed up: as §2
Experiment [6] can be described thus: BET inhibitor-based combinations targeting novel dependencies in MECOM-rearranged (r) AML: AML-191 cell line (AID 2202236; note: nearly all actives have a fitted effect of over 35% in size). The method, boiled down: as §1
Experiment [7] can be described thus: BET inhibitor-based combinations targeting novel dependencies in MECOM-rearranged (r) AML: AML-194 cell line (AID 2202237; note: nearly all actives have a fitted effect of over 40% in size). Summed up:
as §1

Experiment [8] in a line: BET inhibitor-based combinations targeting novel dependencies in MECOM-rearranged (r) AML: UCSD-AML1 cell line (AID 2202235). Note: nearly all actives have a fitted effect of over 40% in size. Summed up: as §2
Potency is the fitted concentration of half-maximal effect.

Cellular tumor antigen p53 (Homo sapiens), sequence (P04637 whole entry, looked up): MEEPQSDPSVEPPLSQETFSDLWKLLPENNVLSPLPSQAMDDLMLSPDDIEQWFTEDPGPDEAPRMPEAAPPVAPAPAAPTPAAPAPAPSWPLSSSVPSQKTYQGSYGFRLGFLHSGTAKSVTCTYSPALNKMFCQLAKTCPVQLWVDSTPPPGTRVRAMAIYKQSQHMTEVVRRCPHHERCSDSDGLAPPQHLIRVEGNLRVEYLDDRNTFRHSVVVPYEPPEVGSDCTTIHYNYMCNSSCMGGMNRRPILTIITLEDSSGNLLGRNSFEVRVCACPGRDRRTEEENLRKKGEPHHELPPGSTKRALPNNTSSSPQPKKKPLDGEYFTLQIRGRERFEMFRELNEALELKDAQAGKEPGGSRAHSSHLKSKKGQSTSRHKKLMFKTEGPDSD

As usually defined, the viability is a read-out of living cells in per cent, often relative to untreated cells. `O=C(NCCCCN1CCOCC1)c1cc2ccccc2o1`: the activation in experiment [1] is 15.9%. Moreover, the viability in experiment [2] is 111%. Also, the Potency entry in experiment [3], in experiment [4], in experiment [5], in experiment [6] and in experiment [7] was “inactive” each time.
`COc1ccc2c3n(c(=NC(=O)c4cccnc4)nc2c1OC)CCN3`: in experiment [1], the activation was -16.5%. Also, in experiment [2], the viability was 112%. Further, the Potency was 0.235 µM (active) in experiment [3]; 0.148 µM (active) in experiment [4]; 0.332 µM (active) in experiment [5]; 0.468 µM (active) in experiment [6]; 1.18 µM (active) in experiment [7].
As for `Cc1ccc(O)c(C(CCN(C(C)C)C(C)C)c2ccccc2)c1` (stereo not drawn), the activation in experiment [1] was 47.6%. Besides, in experiment [2], the viability is 117%. The Potency entry in experiment [3], in experiment [4], in experiment [5] and in experiment [7] was “inactive” throughout.
As to `CCCc1cc(C(N)=S)ccn1`, the activation in experiment [1] is -10.9% and -12.4%. The viability in experiment [2] is 112%. For the same molecule, the Potency result in experiment [3], in experiment [4], in experiment [5], in experiment [6] and in experiment [7] was “inactive” each time.
Consider `N#CNC(=NCCCCCCOc1ccc(Cl)cc1)Nc1ccncc1`, for which the activation in experiment [1] was 37.2%. Further, the Potency in experiment [2] is 13.2 µM (active); in experiment [3], 0.0105 µM (active); in experiment [4], 0.0372 µM (active); in experiment [6] it was 0.0186 µM (active).
In the case of `CC(C)(F)C[C@H](N[C@@H](c1ccc(-c2ccc(S(C)(=O)=O)cc2)cc1)C(F)(F)F)C(=O)NC1(C#N)CC1`, in experiment [1], the activation is -2.96%. Also, the viability in experiment [2] was 104%. The Potency result in experiment [3], in experiment [8] and in experiment [6] was “inactive” in each case. In addition, the Potency in experiment [4] is 4.68 µM (active).
For the molecule `CN(Cc1cc(Br)cc(Br)c1N)C1CCCCC1`, in experiment [1], the activation was -11.7% and 14.8%. Further, the viability in experiment [2] is 102%. Also, the Potency result in experiment [3], in experiment [4], in experiment [8], in experiment [6] and in experiment [7] was “inactive” in each case.
For `CNC(=O)Nc1ccc(-c2nc(N3CC4CCC(C3)O4)c3cnn(C4CCC5(CC4)OCCO5)c3n2)cc1`, the activation in experiment [1] is 8.27%. Besides, the Potency is 0.263 µM (active) in experiment [2]; 0.105 µM (active) in experiment [3]; 0.166 µM (active) in experiment [4]; 0.0295 µM (active) in experiment [8]; 0.0295 µM (active) in experiment [6].
For `CC(=O)O[C@H]1C[C@@H]2CC[C@H]3[C@H]4C[C@H]([N+]5(C)CCCCC5)[C@@H](OC(C)=O)[C@@]4(C)CC[C@@H]3[C@@]2(C)C[C@H]1[N+]1(C)CCCCC1`, the activation in experiment [1] was 5.41%. Also, in experiment [2], the viability was 114%. In addition, the Potency entry in experiment [3], in experiment [4], in experiment [5] and in experiment [7] was “inactive” in each case.
Take `C[C@]12C=CC(=O)C=C1CC[C@@H]1[C@@H]2C(=O)C[C@@]2(C)[C@H]1CC[C@]2(O)C(=O)CO`: the activation in experiment [1] is -20.1% and 2.21%. The viability in experiment [2] is 109%. Besides, the Potency entry in experiment [3], in experiment [4], in experiment [5], in experiment [6] and in experiment [7] was “inactive” each time.
`Cc1cccc(-c2[nH]c(C(C)(C)C)nc2-c2ccc3c(c2)OCO3)n1`: the activation in experiment [1] was -10.9%. In addition, the Potency was 16.6 µM (active) in experiment [2]; 3.72 µM (active) in experiment [3]; 2.95 µM (active) in experiment [4]; 6.61 µM (active) in experiment [5]; 6.61 µM (active) in experiment [7].
`C[C@@H](NCc1cc2ccccc2[nH]1)c1cccc2ccccc12`: the activation in experiment [1] was -11%. The Potency in experiment [2] was 16.6 µM (active); in experiment [3], 14.8 µM (active); in experiment [4], 18.6 µM (active); in experiment [5], 10.5 µM (active); in experiment [7] it was 8.33 µM (active).
Consider `NC(=O)c1cnc(N[C@@H]2CCCC[C@@H]2N)nc1Nc1cccc(-n2nccn2)c1`, for which the Potency in experiment [1] is 34.3 µM (active); in experiment [2] it was 23.5 µM (active); in experiment [3], 16.6 µM (active); in experiment [4], 3.32 µM (active); in experiment [5], 14.8 µM (active); in experiment [7], 18.6 µM (active).
In the case of `C[C@@H](CN1CC(=O)NC(=O)C1)N1CC(=O)NC(=O)C1`, in experiment [1], the activation was -3.95% and 20.4%. Besides, the viability in experiment [2] was 92.4%. Further, the results for the Potency in experiment [3], in experiment [4] and in experiment [7] were 18.6 µM (active), 14.8 µM (active) and 16.6 µM (active), respectively. For the same molecule, the Potency entry in experiment [5] is “inactive”.
For the molecule `CCCc1cc(=O)[nH]c(=S)[nH]1`, in experiment [1], the activation was -13.4% and -2.19%. For the same molecule, the viability in experiment [2] is 110%. For the same molecule, the Potency entry in experiment [3], in experiment [4], in experiment [8], in experiment [6] and in experiment [7] was “inactive” throughout.
On to `CN1CCCN=C1/C=C/c1cccs1`, for which the activation in experiment [1] is -2.82%. Besides, the viability in experiment [2] is 73.8%. Further, the Potency result in experiment [3], in experiment [4] and in experiment [7] was “inactive” throughout. Also, in experiment [8], the Potency is 2.95 µM (active).
For `O=C(CCCCCCC(=O)Nc1cccnc1)NO`, in experiment [1], the activation was 50.9%. For the same molecule, the Potency is 5.25 µM (active) in experiment [2]; 5.9 µM (active) in experiment [3]; 2.35 µM (active) in experiment [4]; 7.42 µM (active) in experiment [8]; 3.32 µM (active) in experiment [6]; 8.33 µM (active) in experiment [7].
As for `CCCCCNC(=O)N1CCC(CN(Cc2ccc(Cl)cc2)Cc2ccc([N+](=O)[O-])s2)C1` (stereo not drawn), the activation in experiment [1] was -3.18%. In addition, the Potency in experiment [2] was 20.9 µM (active); in experiment [3] it was 18.6 µM (active); in experiment [4] it was 20.9 µM (active). The Potency result in experiment [8] and in experiment [7] was “inactive” throughout.
Consider `COc1ccc(C=Cc2cc(OC)c(OC)c(OC)c2)cc1NC(=O)[C@H](N)CO`, for which, in experiment [1], the activation was 7.98%. Moreover, the Potency in experiment [2] is 0.263 µM (active); in experiment [3], 0.296 µM (active); in experiment [4], 0.296 µM (active); in experiment [8] it was 0.372 µM (active); in experiment [6] it was 0.332 µM (active); in experiment [7], 0.296 µM (active).
Regarding `CC(C)[C@H](O)C(=O)N[C@@H](C)C(=O)N[C@@H]1C(=O)N(C)CCc2ccccc21`, in experiment [1], the activation was 28.1%. In addition, in experiment [2], the viability is 117%. Also, the Potency entry in experiment [3], in experiment [4], in experiment [8], in experiment [6] and in experiment [7] was “inactive” in each case.
`CN(C(Cc1ccc(OS(=O)(=O)c2cccc3cnccc23)cc1)C(=O)N1CCN(c2ccccc2)CC1)S(=O)(=O)c1cccc2cnccc12` (stereo not drawn): the activation in experiment [1] was 8.08%. Moreover, the viability in experiment [2] is 92.1%. Further, the Potency result in experiment [3] was “inactive”. In addition, the Potency in experiment [4] was 7.42 µM (active); in experiment [6], 9.34 µM (active).
